# Laboratory results as given in PubChem BioAssay AID1508625 (Wald Lab, School of Medicine, Case Western Reserve …, 2021).
# Assay: enhancers of NK cell killing of ovarian tumor cells, primary screen, imaging, OVCAR3, primary NK cells, calcein-AM imaging (AID 1508625);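 also: compound given to NK cells 16 h before adding targets at 1.5 to 1 ratio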
# Conditions: OVCAR3 lysis by primary NK cells, at 5 µM; z-score: measured here: robust Z-score, single-point normalisation
Structure (SMILES),"corrected activity, negative = more killing [%]",z-score
CCOc1ccc(C2C(N3C(=O)c4cccc([N+](=O)[O-])c4C3=O)C(=O)N2c2cc(Cl)ccc2C)cc1 (configuration not stated),-3.8,-1.18
Cc1ccc2nc(NC(=O)COC(=O)CSc3nc(C)cc(C)n3)sc2c1,-4.93,-1.86
COc1ccc(C2NC(=O)c3c(sc4c3CCCC4)N2)cc1OC (configuration not stated),-2.78,-1.1
CCc1cc(=O)oc2c(C)c(OCC(=O)c3cccc(OC)c3)ccc12,-4.48,-1.67
CCOC(=O)c1conc1-c1cccs1,-0.622,-0.198
O=C(Oc1ccc(C(=S)N2CCCCC2)cc1)c1ccccc1,-2.77,-0.857
Cc1ccc(N2C(=O)C(N3C(=O)c4cccc([N+](=O)[O-])c4C3=O)C2c2ccc(F)cc2)cc1F (configuration not stated),-2.91,-0.904
O=C(Nc1ccc(Cl)cc1)c1cc(S(=O)(=O)NC2CCCC2)ccc1F,-2.8,-0.756
Cc1ccc(NC(=O)CSc2nc3c(cc2C#N)CCCCC3)cc1,2.66,0.825
CCCCC1CC(CN2C(=O)NC(C)(C)C2=O)OC1=O (configuration not stated),-2.13,-0.811
CSc1nnc2c(n1)OC(c1ccc(C(=O)O)cc1)Nc1ccccc1-2 (configuration not stated),-1.74,-0.616
Cc1nn2c(N)cc(-c3ccccc3)nc2c1-c1ccccc1,-0.835,-0.365
COc1ccccc1CN1CCN(C2CCN(Cc3ccccc3)CC2)CC1,0.136,0.0605
CC(C)C(CC(=O)O)NS(=O)(=O)c1ccc(F)cc1 (configuration not stated),-3.43,-0.924
CCCCNCCCOc1cccc(Br)c1,-0.452,-0.168
O=[N+]([O-])c1ccc(N2CCCCC2)cc1NCCc1ccccc1,-2.78,-0.86
c1ccc(-c2ccccc2OCCN2CCNCC2)cc1,1.89,1.05
Cc1c(C(=O)NC(C)C)oc2ccc(S(=O)(=O)N3CCOCC3)cc12,-3.41,-0.849
Cc1ccc(S(=O)(=O)n2nc(OC(=O)c3ccc(C)c(C)c3)cc2N)cc1,-5.25,-1.67
COc1ccccc1OCCCCCCN1CCOCC1,-4.44,-1.82
CCOC(=O)c1c(NC(=O)c2ccc(C(=O)c3ccccc3)cc2)sc2c1CCCC2,-3.96,-0.836
COc1ccc(-c2n[nH]c(=S)o2)cc1,-4.44,-1.69
COc1ccc(-n2c(=S)[nH]c3cc(C(=O)N4CCOCC4)ccc3c2=O)cc1,-10.1,-3.21
CCC(C)N1C(=O)c2ccccc2C1C(=O)NC1CCCCCC1 (configuration not stated),-6.27,-1.78
Cc1cc(Br)cc2c(N=NC(=O)c3ccccc3)c(O)[nH]c12,-1.64,-0.646
Cc1ccc(Cn2c3[n+](c4ccccc42)CC(O)CS3)cc1 (configuration not stated),-3,-1.55

Structure (SMILES),"corrected activity, negative = more killing [%]",z-score
CC(C)C(NC(=O)c1ccccc1)C(=O)NC1=NCCS1 (configuration not stated),-2,-0.869
O=C(NN=Cc1cccnc1)c1cc(C2CC2)[nH]n1,-2.36,-1.03
CCOC(=O)c1cnc(SCc2ccccc2Cl)nc1N,-1.75,-0.473
CCc1ccc(NC(=O)c2ccccc2NC(=O)c2cccc(OC)c2)cc1,1.91,1.06
COc1ccccc1C1C(=C(O)c2ccccc2)C(=O)C(=O)N1CC(C)O (configuration not stated),-4.26,-1.62
COc1ccc(Cc2nc3c4c5c(sc4ncn3n2)C(C)(C)NC(C)(C)C5)cc1OC,-2.36,-1.03
Cc1ccc(-c2nc3ccccc3c(C(=O)O)c2C)cc1,-2.28,-1.18
CCCSc1nc2c([nH]c3ccccc32)c(=O)n1-c1ccc(F)cc1,-3.57,-0.888
O=C(CCCC(=O)Nc1cccc(Cl)c1)Nc1cccc(Cl)c1,-2.22,-0.828
O=[N+]([O-])c1cccc(CN2CCN3CCCC3C2C2CCCCC2)c1 (configuration not stated),0.41,0.179
CC(Oc1cccc(Cl)c1)C(=O)NC1CC(C)(C)NC(C)(C)C1 (configuration not stated),0.623,0.347
Cc1ccc(N2CCN(c3ccc(N4C(=O)C5CCCCC5C4=O)cc3[N+](=O)[O-])CC2C)cc1 (configuration not stated),-4.67,-1.7
Cc1ccc(C(=O)N2C(=O)C(c3ccccc3)Oc3ccccc32)cc1 (configuration not stated),-10.8,-3.35
O=C(Nc1ccccc1C(=O)Nc1ccc(Br)cn1)c1ccccc1,-6.2,-2.34
Cc1ccc(OCCNC2CCCC2)c(C)c1,0.166,0.0921
CCC(=O)c1ccc(OCC(=O)O)c(OC)c1,-0.458,-0.171
CCOC(=O)C1CCN(c2ccc([N+](=O)[O-])cc2S(=O)(=O)N2CCOCC2)CC1,-3.03,-0.939
CC(=O)Oc1ccc(C(=O)Nc2nc3ccc4ccccc4c3s2)cc1,-1.08,-0.335
COc1ccc(C(=O)N2N=C(C(C)C)CC2(O)C(F)(F)F)cc1OC (configuration not stated),-4.89,-1.46
CCN(CC)C(=O)CSc1nnc(-c2ccccc2)o1,-4.29,-1.86
Cc1ccc(-c2cc(C(=O)NN=Cc3cccnc3)[nH]n2)cc1,-3.53,-1.54
COc1ccccc1C(=O)CC1(O)C(=O)Nc2ccccc21 (configuration not stated),-4.9,-1.82
c1ccc2nn(C34CC5CC(CC(C5)C3)C4)nc2c1,-1.32,-0.685
O=C(CCCOc1ccccc1)N1CCN(c2ccccn2)CC1,-1.33,-0.738
CC(C)(C)c1ccc(-c2nc3cc(NC(=O)Cc4ccccc4)ccc3o2)cc1,-3,-1.06
COc1c(Cl)cc(Cl)cc1C(=O)n1nc(C)cc1C,-2.7,-1.06

Structure (SMILES),"corrected activity, negative = more killing [%]",z-score
COc1ccc(C(O)=C2C(=O)C(=O)N(CCN3CCNCC3)C2c2ccc(OC)cc2)cc1 (configuration not stated),-4.32,-1.87
COc1ccc(N2C3=C(C(=O)CC(C)(C)C3)C(c3cccc(F)c3)C3=C2CC(C)(C)CC3=O)c(OC)c1,-1.83,-0.581
CCOc1ccc(-n2c(SCC(=O)c3ccccc3)nc3c([nH]c4ccccc43)c2=O)cc1,-9,-2.24
O=C(COc1ccccc1)NCCSc1nc2ccccc2s1,-4.8,-1.81
O=C(c1cc(-c2ccc3c(c2)OCO3)nc2ccccc12)N1CCN(Cc2ccc3c(c2)OCO3)CC1,-3.33,-1.37
CCCC(=O)Nc1cc(-c2nc3ccc(C)cc3o2)ccc1Cl,-2.67,-1.43
COc1ccc(-c2csc(Nc3ccc(NC(C)=O)cc3)n2)cc1OC,1.84,0.823
Cc1cc(-n2c(N)c(C(N)=O)sc2=S)ccc1Cl,-4.14,-1.1
CCOC(=O)C1=C(C)Nc2sc(C(=O)c3ccc(C)cc3)c(N)c2C1c1ccc(C(=O)OC)cc1 (configuration not stated),-4.02,-1.2
Nc1nc(OCC(F)(F)F)cc(OCC(F)(F)F)n1,-6.92,-1.46
CC1=NNC(=O)C1CCC(=O)NN=Cc1ccncc1 (configuration not stated),-4.86,-2.12
Cc1ccc(-n2cnc3cc(C(=O)NC4CCCC4)ccc32)cc1Cl,-3.42,-0.921
CC(=O)CSc1nc(-c2cccs2)cc(C(F)(F)F)c1C#N,-1.56,-0.485
CC(C)(C)c1ccc(C(=O)CC2(O)C(=O)Nc3ccc(Cl)cc32)cc1 (configuration not stated),-2.41,-0.898
CCC(=O)Nc1ccccc1C(=O)C(=O)Nc1ccccc1,-1,-0.557
Cc1ccc(C2C(C(=O)c3ccco3)=C(O)C(=O)N2c2nnc(C)s2)cc1 (configuration not stated),-5.27,-2.29
COc1ccccc1C(=O)N1CCN(S(=O)(=O)c2ccc(C)cc2)CC1,-3.03,-1.35
Clc1cccc(N2CCN(Cc3cn4c(-c5cccc(Br)c5)nnc4s3)CC2)c1,-6.72,-1.91
Cc1ccc(-c2cc(C(F)(F)F)n3ncc(C(=O)N4CCC(C)CC4)c3n2)cc1,-5.63,-1.79
CCOc1ccccc1C=Nc1ccc(Cl)cc1Cl,-4.37,-1.86
CCOC(=O)c1sc(N2C(=O)C(=O)C(=C(O)c3ccccc3)C2c2ccc(C(C)(C)C)cc2)nc1C (configuration not stated),-1.11,-0.48
O=C(COc1ccc(Br)cc1)NCc1ccco1,-0.415,-0.147
COc1ccc([N+](=O)[O-])cc1N=Cc1ccc(N(C)C)cc1,-10,-2.12
COc1cc(C)c(NC(=O)c2ccccc2I)cc1C(C)C,-3.4,-1.89
